The list is not random: actives were taken first. Their share in the collection is about 4.8%.
Caspase-7 inhib – caspase-7 (human) inhibition, allosteric or competitive; P55210; recombinant caspase-7, Ac-DEVD-AFC fluorescence rate; Potency, µM (doses to about 57.5 µM), for the others: at the highest dose activity change, negative = inhibition, actives largely listed as inhibitors; actives 0.02% (n = 75,000); AID 889; active = well fitted inhibition curve with a large enough effect in the main read-out, with a control signal flat, not every such curve was filed as active; inconclusive = small, poorly fitted or top-dose-only effect, or a change in a side signal; note: % of control where 0% means no effect
Target sequence (P55210 24-198 limits assumed): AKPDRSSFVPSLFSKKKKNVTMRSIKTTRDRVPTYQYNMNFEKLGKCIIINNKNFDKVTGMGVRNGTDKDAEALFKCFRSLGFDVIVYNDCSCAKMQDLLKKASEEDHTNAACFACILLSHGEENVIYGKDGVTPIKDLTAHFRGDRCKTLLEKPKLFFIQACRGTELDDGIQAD
Target sequence (P55210 207-303 limits assumed): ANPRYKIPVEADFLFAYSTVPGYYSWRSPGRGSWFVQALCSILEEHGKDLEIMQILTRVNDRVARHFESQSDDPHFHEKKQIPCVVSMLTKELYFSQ
Caspase-1 inhib – caspase-1 (human) inhibition, allosteric or competitive; P29466; Potency, µM (highest dose often 57.5 µM), for inactives: top-dose activity change, negative = inhibition, most hits filed as inhibitors; Caspase-1 enzyme, Ac-WEHD-AFC fluorogenic rate; actives 0.03% (n = 75,000);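 note: plate controls were vehicle for no effect and no substrate for full effect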
Target sequence (P29466 120-297 limits assumed): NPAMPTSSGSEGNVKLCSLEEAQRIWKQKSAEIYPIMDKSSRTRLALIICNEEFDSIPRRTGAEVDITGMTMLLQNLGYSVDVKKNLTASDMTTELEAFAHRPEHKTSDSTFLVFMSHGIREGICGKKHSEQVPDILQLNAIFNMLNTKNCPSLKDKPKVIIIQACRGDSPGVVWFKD
Target sequence (P29466 317-404 limits assumed): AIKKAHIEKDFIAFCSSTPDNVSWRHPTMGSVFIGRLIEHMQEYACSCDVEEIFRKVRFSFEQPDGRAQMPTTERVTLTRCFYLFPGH
15-hLO inh – inhibitors of human 15-lipoxygenase (ALOX15) | P16050 | purified 15hLO-1, xylenol orange hydroperoxide absorbance | Potency, µM (top dose mostly 57.1 µM), for the others: top-dose activity change, negative = inhibition, hits mostly inhibitors | actives 1.4% (n = 74,000); note: % is set by controls: 0 for no effect and ±100 for the full control effect; nearly all actives have a fitted effect of over 55% in size
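Quantitative HTS in 25 mM Hepes pH 7.5 containing 0.01% Triton X-100: human 15hLO-1 at 40 nM, arachidonic acid at 50 uM, 6 min turnover. Product quantified via ferrous oxidation/xylenol orange, 573:405 nm absorbance ratio.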
HEK293 cAMP cs – parental HEK293 cAMP activation (counter-screen); Potency, µM (doses to about 57.1 µM), inactives show at the top dose activation, usual class: activators; actives 2.5% (n = 73,000); parental HEK293 CNG cAMP sensor, membrane potential fluorescence; note: % of control where 0% means no effect; nearly all actives have a fitted effect of over 55% in size
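Counterscreen for endogenous-receptor signalling: CNG-channel HEK 293 cells report cAMP rise by membrane depolarization. After 60 min dye equilibration with 100 uM RO 20-1724, compounds incubated 30 min before bottom-read fluorescence at 590 nm.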
TSHR ag – TSH receptor (human) agonism | P16473 | HEK293-CNG-TSHR cells (CNG channel as cAMP sensor), membrane potential dye, cAMP | Potency, µM (highest dose often 57.1 µM), for inactives: at the top dose activation, usual class: activators | actives 0.48% (n = 73,000); active = well fitted activation curve with a large enough effect in the main read-out, with a control signal flat, not every such curve was filed as active; inconclusive = small, poorly fitted or top-dose-only effect, or a change in a side signal; inactive = no such curve, though single readings can be large or run the other way; % of control where 0% means no effect;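 note: the control signal comes from parental cells without the receptor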
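HEK 293 cells stably expressing TSHR and a cAMP-gated CNG channel; parental CNG-only cells as counterscreen. Cells preloaded 60 min with membrane potential dye plus 100 uM RO 20-1724, then compound 30 min; fluorescence read at 590 nm.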
ERK AVP inh – inhibitors of vasopressin-stimulated ERK signaling pathway | HEK293-V1b, vasopressin-stimulated pERK AlphaScreen | Potency, µM (doses to about 57.5 µM), inactives show at the highest dose activity, negative = inhibition, most hits filed as inhibitors | actives 0.99% (n = 72,000) | AID 995; note: % is set by controls: 0 for no effect and ±100 for the full control effect; nearly all actives have a fitted effect of over 55% in size
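HEK293 cells stably expressing V1b receptor, preincubated 30 min at 37 °C with compound, then stimulated 5 min with 25 nM vasopressin. Phospho-ERK by AlphaScreen SureFire after 5 h RT; normalized to DMSO and vasopressin; AC50 by Hill fit.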
Starred values were filed as active, the others as inactive; u = inconclusive; x = not tested or not shown; [ ] = another dose, or the depositor's remark. Unless noted, calls come from the whole dose curve; as a rule, active = well fitted curve in the direction sought with a large enough effect; inconclusive = small, poorly fitted or top-dose-only effect, or another doubt; inactive = no such curve, though single readings can be large; an effect the other way counts as inactive or inconclusive. Potency is the fitted concentration of half-maximal effect.

SMILES	Caspase-7 inhib	Caspase-1 inhib	15-hLO inh	HEK293 cAMP cs	TSHR ag	ERK AVP inh
c1ccc(-c2ccc(-c3ccc(C4=NCCN4)cc3)o2)cc1	u	u	-6%[11.4 µM]	0%[11.4 µM]	5%[11.4 µM]	24%[11.5 µM]
Cc1cnc(CNc2ncnc3ccc(-c4ccccc4Cl)cc23)cn1	-10%	-5%	4%	u	u	20µM*
CO/N=C(/C(=O)NC1C(=O)N2C(C(=O)O)=C(COC(N)=O)CSC12)c1ccco1 (stereo not given)	-3%	1%	2%	x	x	0%
Cc1cc(C)nc(-n2nc(C)c(C3(O)C(=O)Nc4ccccc43)c2N)n1 (stereo not given)	0%	1%	14%	20%	x	-7%
COC(=O)N1CCC2(CCCN(C(=O)Nc3ccc(OC)cc3)C2)CC1	-1%	-3%	9%	-10%	4%	-2%
Cc1cnc(CNc2nc(-c3cccc(NS(C)(=O)=O)c3)nc3ccccc23)cn1	-4%	-2%	17%	3%	10%	-25%
COc1ccccc1CN1CCC2(CC1)CCN(C(C)=O)CC2	1%	-4%	5%	u	u	8%
CCOC(=O)c1cccc(NC(=O)CSc2nnc(CNc3ccc(C)cc3)n2CC)c1	1%	1%	13µM*	u	u	-2%
O=c1cnnc(SCCc2ccccc2)[nH]1	u	u	4µM*	32µM*	u	u
CNC1C(O)C(O[C@H]2C(O)[C@@H](OC3OC(CN)=CCC3N)[C@H](N)C[C@@H]2N)OC[C@]1(C)O (stereo not given in full)	3%	3%	2%	x	x	10%
Cc1cc(C(=O)OCC(=O)NCc2ccco2)c(C)n1-c1ccc(F)cc1	5%	-1%	-28%	16µM*	u	-21%
CCOc1ccccc1NC(=O)CSc1nc2c(c(=O)n1C)SC(C)C2 (stereo not given)	-1%	4%	11%	32µM*	u	x
N#C/C(=C\c1ccc(O)c(O)c1)C(=O)NCCc1ccccc1	-1%	2%	6.3µM*	u	u	u
NC(=O)c1sc(=S)n(-c2ccc(Br)cc2)c1N	-3%	0%	10µM*	-6%	-24%	u
Nc1c(S(=O)(=O)O)cc(S(=O)(=O)O)c2ccc(N=Nc3ccccc3)c(O)c12	-2%[11.5 µM]	2%[11.5 µM]	8%[11.4 µM]	-8%[11.4 µM]	2%[11.4 µM]	-17%[11.5 µM]
O=C(CSc1nnc(-c2ccncc2)n1Cc1ccco1)OC1CCCCC1	-1%	0%	-3%	u	u	-12%
O=C1CC(c2ccc(O)cc2)Oc2cc(O)cc(O)c21 (stereo not given)	-9%	2%	-6%[25.6 µM]	x	x	18%
O=S(=O)(O)c1cc(N=[N+]([O-])c2cc(S(=O)(=O)O)c3ccccc3c2)cc2ccccc12	-7%[11.5 µM]	-2%[11.5 µM]	4µM*	0%[11.4 µM]	-1%[11.4 µM]	-7%[11.5 µM]
Cc1cc(C)c(S(=O)(=O)Nc2ccc(C(=O)O)c(O)c2)cc1C	1%	-2%	-7%	-11%	9%	x
COc1ccc2c(CC(=O)OCC(=O)c3ccc(F)cc3)coc2c1	-1%	-1%	-2%	u	u	-11%
CCCCCC1=C2CNC(CCC)(C(=O)OC)C=C2C(C)C1=O (stereo not given)	-20%	-12%	x	u	u	33%
N#C/C(=C/c1ccc(N2CCCCCC2)o1)c1ccc(F)cc1	-14%	-11%	u	-4%	-10%	25µM*
COC(=O)[C@H](C)[C@@H]1C[C@@]1(C)[C@@H](NC(=O)OCc1ccccc1)c1ccccc1	-3%	-4%	x	16µM*	u	-13%
CC(C)=CCC/C(C)=C/COc1c2ccoc2cc2oc(=O)ccc12	x	x	x	13µM*	u	x
CCCN(CCC)c1nc(NC2CCN(C(=O)OCC)CC2)nc(OC)n1	1%	-2%	32µM*	u	u	-12%
SMILES	Caspase-7 inhib	Caspase-1 inhib	15-hLO inh	HEK293 cAMP cs	TSHR ag	ERK AVP inh
CCc1ccc(C2CC(c3ccccc3)n3ncnc3N2)cc1 (stereo not given)	-2%	-1%	44%	19%	23%	32µM*
Cc1nn(-c2ccccc2C(=O)O)c(=O)c2ccccc12	1%	-1%	-2%	-3%	10µM*	-14%
CCC(=O)c1ccc(OCC(=O)Nc2nn3cnnc3s2)cc1	0%	-4%	-12%	-13%	-1%	32µM*
CN(Cc1ccco1)c1ncnc2ccc(-c3ccccc3Cl)cc12	-10%	-7%	-3%	u	u	u
CCOc1ccc(OCC)c(NC(=O)CSc2nc3ccccc3c(=O)n2C)c1	0%	0%	-3%	u	u	3%
CCCCCCC=O	1%	-1%	-1%	-9%	u	29%
CC1=C(C(=O)OCC2CCCO2)C(c2ccc(C)o2)C2=C(CC(c3ccc(F)cc3)CC2=O)N1 (stereo not given)	-2%	-2%	3%	u	u	-18%
COCCNc1nc(C)nc2c1nc(-c1ccccc1)n2CC1CCN(C)CC1	-3%	2%	8%	15%	0%	4%
CC1CCN(C(=O)COC(=O)c2cc3ccccc3cc2O)CC1	-1%	-5%	3%	0.2µM*	u	u
CCC(SC1=Nc2ccccc2C2=NC(CC(C)C)C(=O)N12)C(=O)Nc1ccc2c(c1)OCO2 (stereo not given)	-7%	-6%	u	16µM*	u	-4%
O=C(C1CCCN1S(=O)(=O)c1cccc2cccnc12)N1CCc2ccccc21 (stereo not given)	-3%	1%	-2%	-1%	13%	4%
O=C(Nc1ccc2c(c1)OCO2)c1nn(-c2ccccc2)c(=O)c2ccccc12	-5%	-3%	0%	25µM*	u	-3%
COCCn1c(=O)c(-c2ccc(Cl)cc2)nc2cnc(N(C)C)nc21	u	x	0%	u	u	21%
Cc1ccsc1C1NC(=O)c2c(sc3c2CCN(C)C3)N1 (stereo not given)	u	x	u	2%	-10%	u
Cc1cc(NC(=O)CC2CCCC2)n(-c2nc3ccccc3[nH]2)n1	-7%	0%	5%	25µM*	u	-11%
CCc1cc(=O)oc2cc(C)c3c(C)coc3c12	-1%	0%	3%	12%	28%	-20%
O=C1c2oc3ccccc3c(=O)c2C(c2cccc(Br)c2)N1Cc1ccco1 (stereo not given)	-1%	-3%	-8%	13µM*	u	-26%
COc1ccc(OC)c(-n2c(SCC(C)=O)nnc2-c2cccc(S(=O)(=O)N(C)C)c2)c1	0%	0%	10%	u	u	u
Cn1c(C(=O)N2CCCC(C(=O)NCc3cccs3)C2)cc2sccc21 (stereo not given)	0%	1%	-6%	4%	25µM*	u
CC1(C)Cc2c(c(N3CCOCC3)nc3sc(-c4ccc(C(=O)O)o4)c(N)c23)CO1	u	x	20µM*	-4%	14%	u
Cc1oc(-c2ccc(F)cc2)cc1-c1nn2c(-c3ccoc3C)nnc2s1	-26%	-5%	u	16µM*	u	u
